About 8,800 targets were measured; listed, in parts, are those with a hit and a random draw of the rest. About 0.5% of all pairs of compound and target were hits. Unmarked numbers belong to inactive results.
How the values were obtained:
Assay in all cases: log2 fold change, soluble protein after heating vs DMSO (PISA); higher = thermal stabilisation; K562 lysate, 10 uM; active = over 0.2 and 3.5 SD of the protein, either way, in both replicates (recomputed)
alvocidib = compound: CN1CC[C@H](c2c(O)cc(O)c3c(=O)cc(-c4ccccc4Cl)oc23)[C@H](O)C1 [alvocidib]
In short: (§1)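 A 30 min treatment with 10 μM compound was applied to crude K562 extract at 1 mg/mL protein in PBS pH 7.4 with 1 mM MgCl2. Heating for 3 min spanned 48°C-58°C, after which aliquots were pooled, adjusted to 0.5% NP-40 at 4°C and spun at 21,000xg for 90 min. TMTpro 16plex LC-MS/MS of the supernatant, with channel sums equalised, gave values recorded as log-two fold change in thermal stability against solvent controls, from duplicates.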

Tubastatin A = compound: CN1CCc2c(c3ccccc3n2Cc2ccc(C(=O)NO)cc2)C1 [Tubastatin A]
In short: as §1

[1] = compound: CNC(=O)C1=CC=CC=C1NC2=NC(=NC=C2Cl)NC3=C(C=C(C=C3)N4CCOCC4)OC
In short: as §1

defactinib = compound: CNC(=O)c1ccc(Nc2ncc(C(F)(F)F)c(NCc3nccnc3N(C)S(C)(=O)=O)n2)cc1 [defactinib]
In short: as §1

[2] = compound: CNc1nc(-c2ccc3c(N)n[nH]c3c2)cc(N2C[C@@H](C(=O)NC3CCCCC3)CC[C@H]2C)n1
In short: as §1

encorafenib = compound: COC(=O)N[C@@H](C)CNc1nccc(-c2cn(C(C)C)nc2-c2cc(Cl)cc(NS(C)(=O)=O)c2F)n1 [encorafenib]
In short: as §1

[3] = compound: COC(=O)[C@H](CCSC)NC(=O)C1=C(C=C(C=C1)NC[C@H](CS)N)C2=CC=CC=C2
In short: as §1

alisertib = compound: COc1cc(Nc2ncc3c(n2)-c2ccc(Cl)cc2C(c2c(F)cccc2OC)=NC3)ccc1C(=O)O [alisertib]
In short: as §1

[4] = compound: COc1cc2nc(-c3cc(F)ccc3O)nc(N[C@@H]3CNC[C@H]3C(C)(C)O)c2cc1OC
In short: as §1

gefitinib = compound: COc1cc2ncnc(Nc3ccc(F)c(Cl)c3)c2cc1OCCCN1CCOCC1 [gefitinib]
In short: as §1

Chain of UniProt Q9BXS9 (Q9BXS9 whole entry, looked up): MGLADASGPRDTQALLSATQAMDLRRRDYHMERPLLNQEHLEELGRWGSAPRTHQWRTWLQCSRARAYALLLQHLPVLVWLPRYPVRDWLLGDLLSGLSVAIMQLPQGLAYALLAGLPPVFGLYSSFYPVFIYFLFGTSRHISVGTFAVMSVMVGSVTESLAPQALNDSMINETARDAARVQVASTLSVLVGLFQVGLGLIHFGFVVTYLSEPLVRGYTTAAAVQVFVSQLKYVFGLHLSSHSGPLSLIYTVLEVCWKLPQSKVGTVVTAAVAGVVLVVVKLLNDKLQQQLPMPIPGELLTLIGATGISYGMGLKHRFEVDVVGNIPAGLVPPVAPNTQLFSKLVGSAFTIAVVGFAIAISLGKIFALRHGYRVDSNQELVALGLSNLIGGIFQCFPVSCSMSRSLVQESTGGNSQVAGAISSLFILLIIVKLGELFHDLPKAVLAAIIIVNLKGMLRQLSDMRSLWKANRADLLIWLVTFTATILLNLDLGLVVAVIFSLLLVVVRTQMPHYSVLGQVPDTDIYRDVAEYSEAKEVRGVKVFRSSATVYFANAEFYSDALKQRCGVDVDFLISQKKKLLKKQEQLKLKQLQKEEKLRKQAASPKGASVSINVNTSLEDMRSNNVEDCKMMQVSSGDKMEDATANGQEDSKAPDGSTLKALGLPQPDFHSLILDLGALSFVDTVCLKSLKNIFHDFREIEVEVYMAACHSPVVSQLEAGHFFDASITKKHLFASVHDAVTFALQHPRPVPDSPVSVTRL
Chain of UniProt Q14849 (Q14849 whole entry, looked up): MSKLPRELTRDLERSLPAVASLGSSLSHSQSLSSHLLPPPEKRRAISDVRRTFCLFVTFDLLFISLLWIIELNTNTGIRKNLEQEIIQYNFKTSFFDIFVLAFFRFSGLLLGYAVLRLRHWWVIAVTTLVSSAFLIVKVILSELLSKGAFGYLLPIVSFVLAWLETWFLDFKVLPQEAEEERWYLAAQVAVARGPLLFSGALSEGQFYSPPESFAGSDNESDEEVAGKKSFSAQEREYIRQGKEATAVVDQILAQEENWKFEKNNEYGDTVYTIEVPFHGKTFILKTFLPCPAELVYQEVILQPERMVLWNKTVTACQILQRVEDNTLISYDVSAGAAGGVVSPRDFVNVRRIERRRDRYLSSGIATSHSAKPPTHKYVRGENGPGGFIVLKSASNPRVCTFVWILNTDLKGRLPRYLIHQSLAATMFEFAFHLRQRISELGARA
Chain of UniProt Q15633 (Q15633 whole entry, looked up): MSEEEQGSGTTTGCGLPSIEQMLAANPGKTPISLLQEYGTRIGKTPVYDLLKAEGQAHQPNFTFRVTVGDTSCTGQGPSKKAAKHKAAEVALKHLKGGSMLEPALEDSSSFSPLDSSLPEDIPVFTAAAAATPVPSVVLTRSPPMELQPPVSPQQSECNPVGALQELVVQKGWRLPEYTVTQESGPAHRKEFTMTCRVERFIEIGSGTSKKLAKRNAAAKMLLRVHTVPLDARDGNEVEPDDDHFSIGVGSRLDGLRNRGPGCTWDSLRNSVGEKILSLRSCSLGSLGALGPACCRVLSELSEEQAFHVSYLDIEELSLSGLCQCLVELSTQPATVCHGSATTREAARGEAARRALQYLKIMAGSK
Chain of UniProt Q9HBM1 (Q9HBM1 whole entry, looked up): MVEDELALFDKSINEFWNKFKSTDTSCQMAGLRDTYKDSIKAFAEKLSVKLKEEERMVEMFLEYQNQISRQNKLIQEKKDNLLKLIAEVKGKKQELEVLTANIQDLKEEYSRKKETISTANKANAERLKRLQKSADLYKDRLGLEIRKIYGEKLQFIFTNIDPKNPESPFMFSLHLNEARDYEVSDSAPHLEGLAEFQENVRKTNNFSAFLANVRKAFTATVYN
Chain of UniProt Q16629 (Q16629 whole entry, looked up): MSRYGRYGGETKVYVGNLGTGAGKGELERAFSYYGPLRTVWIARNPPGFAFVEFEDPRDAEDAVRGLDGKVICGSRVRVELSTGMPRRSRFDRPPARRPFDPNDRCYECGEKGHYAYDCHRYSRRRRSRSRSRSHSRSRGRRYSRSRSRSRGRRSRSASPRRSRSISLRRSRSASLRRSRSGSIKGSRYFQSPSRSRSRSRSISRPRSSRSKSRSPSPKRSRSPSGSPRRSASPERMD
Chain of UniProt P19623 (P19623 whole entry, looked up): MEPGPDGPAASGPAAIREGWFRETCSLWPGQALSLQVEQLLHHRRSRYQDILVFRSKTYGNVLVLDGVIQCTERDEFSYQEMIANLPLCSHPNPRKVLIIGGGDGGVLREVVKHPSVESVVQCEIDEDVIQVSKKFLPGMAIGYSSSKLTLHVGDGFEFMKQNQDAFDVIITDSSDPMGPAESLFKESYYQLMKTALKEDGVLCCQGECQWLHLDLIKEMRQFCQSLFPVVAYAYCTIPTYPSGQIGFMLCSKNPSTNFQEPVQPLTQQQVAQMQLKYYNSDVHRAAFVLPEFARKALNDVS
Chain of UniProt Q16594 (Q16594 whole entry, looked up): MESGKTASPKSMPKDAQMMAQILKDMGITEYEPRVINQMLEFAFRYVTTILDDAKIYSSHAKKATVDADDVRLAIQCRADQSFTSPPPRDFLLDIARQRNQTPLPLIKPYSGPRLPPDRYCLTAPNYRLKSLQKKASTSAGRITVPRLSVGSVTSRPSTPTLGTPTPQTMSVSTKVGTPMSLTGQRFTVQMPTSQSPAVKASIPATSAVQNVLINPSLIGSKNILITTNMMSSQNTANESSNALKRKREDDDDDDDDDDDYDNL
Chain of UniProt Q15208 (Q15208 whole entry, looked up): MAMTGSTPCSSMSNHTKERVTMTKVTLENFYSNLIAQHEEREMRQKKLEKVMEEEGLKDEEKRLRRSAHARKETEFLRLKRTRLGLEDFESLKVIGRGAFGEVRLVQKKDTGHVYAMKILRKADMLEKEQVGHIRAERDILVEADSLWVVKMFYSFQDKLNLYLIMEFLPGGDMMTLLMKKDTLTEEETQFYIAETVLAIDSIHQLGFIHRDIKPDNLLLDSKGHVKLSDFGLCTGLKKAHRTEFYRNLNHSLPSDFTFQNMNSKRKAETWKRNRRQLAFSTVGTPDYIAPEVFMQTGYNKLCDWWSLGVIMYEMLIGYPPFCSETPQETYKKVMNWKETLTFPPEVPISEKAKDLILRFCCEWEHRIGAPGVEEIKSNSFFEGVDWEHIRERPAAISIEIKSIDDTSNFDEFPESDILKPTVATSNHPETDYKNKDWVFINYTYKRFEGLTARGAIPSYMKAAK
Chain of UniProt P08047 (P08047 whole entry, looked up): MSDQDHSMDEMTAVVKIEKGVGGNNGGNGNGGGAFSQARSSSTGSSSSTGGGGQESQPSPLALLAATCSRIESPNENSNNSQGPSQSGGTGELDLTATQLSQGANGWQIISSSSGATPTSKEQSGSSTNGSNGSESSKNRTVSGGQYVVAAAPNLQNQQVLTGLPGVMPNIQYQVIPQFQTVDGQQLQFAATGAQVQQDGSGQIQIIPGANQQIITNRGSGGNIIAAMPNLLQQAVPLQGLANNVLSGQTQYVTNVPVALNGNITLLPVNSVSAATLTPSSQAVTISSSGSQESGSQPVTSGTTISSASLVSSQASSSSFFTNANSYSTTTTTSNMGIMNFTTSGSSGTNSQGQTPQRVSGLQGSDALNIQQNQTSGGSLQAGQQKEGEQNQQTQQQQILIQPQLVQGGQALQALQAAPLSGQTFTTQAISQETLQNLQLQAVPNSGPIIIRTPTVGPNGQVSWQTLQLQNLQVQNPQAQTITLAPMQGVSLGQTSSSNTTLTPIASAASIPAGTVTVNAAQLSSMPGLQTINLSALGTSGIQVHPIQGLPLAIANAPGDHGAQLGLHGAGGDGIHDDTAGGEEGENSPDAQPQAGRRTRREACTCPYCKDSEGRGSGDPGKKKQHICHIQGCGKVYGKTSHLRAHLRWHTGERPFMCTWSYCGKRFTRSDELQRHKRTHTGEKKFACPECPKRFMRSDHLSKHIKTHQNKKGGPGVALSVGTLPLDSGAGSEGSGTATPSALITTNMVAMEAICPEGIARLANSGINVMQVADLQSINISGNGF
Chain of UniProt Q99963 (Q99963 whole entry, looked up): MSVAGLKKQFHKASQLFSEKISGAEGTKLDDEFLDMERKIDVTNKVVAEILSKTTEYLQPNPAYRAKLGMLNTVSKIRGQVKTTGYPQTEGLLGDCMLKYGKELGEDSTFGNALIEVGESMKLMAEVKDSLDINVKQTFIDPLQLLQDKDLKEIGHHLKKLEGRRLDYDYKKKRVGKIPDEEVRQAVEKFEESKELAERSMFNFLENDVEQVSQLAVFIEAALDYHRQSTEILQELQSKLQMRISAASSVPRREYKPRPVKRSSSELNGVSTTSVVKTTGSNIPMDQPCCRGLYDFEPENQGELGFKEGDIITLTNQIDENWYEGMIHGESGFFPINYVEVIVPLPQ
Chain of UniProt Q13573 (Q13573 whole entry, looked up): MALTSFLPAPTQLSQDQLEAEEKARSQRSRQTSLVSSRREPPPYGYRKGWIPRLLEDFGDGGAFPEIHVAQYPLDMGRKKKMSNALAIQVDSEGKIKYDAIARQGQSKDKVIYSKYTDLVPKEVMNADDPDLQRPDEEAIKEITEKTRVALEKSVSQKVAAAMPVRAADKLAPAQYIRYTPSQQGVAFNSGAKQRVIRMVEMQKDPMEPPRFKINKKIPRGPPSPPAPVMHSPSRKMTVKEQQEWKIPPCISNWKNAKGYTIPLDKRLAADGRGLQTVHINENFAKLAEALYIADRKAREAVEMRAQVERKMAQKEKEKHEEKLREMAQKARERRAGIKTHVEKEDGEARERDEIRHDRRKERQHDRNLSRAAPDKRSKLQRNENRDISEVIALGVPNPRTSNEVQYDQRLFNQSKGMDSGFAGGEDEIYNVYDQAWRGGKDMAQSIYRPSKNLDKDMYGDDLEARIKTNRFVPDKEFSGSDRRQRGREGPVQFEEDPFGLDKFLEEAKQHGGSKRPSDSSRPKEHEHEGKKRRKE
Chain of UniProt O00161 (O00161 whole entry, looked up): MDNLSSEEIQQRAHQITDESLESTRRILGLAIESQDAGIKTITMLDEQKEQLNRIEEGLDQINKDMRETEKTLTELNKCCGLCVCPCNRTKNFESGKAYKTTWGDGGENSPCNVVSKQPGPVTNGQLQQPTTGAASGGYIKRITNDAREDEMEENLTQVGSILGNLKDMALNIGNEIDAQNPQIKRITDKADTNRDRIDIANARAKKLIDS

Target | log2 fold change (alvocidib) | log2 fold change (Tubastatin A) | log2 fold change [1] | log2 fold change (defactinib) | log2 fold change [2] | log2 fold change (encorafenib) | log2 fold change [3] | log2 fold change (alisertib) | log2 fold change [4] | log2 fold change (gefitinib)
SPATS2 (UniProt Q86XZ4) | 0.039 | -0.075 | 0.019 | 0.353 | 0.036 | 0.066 | -0.195 | -0.015 | -0.047 | 0
SRSF2 (UniProt Q01130) | -0.135 | 0.084 | -0.017 | -0.018 | -0.005 | 0.033 | -0.016 | -0.004 | 0.016 | 0.015
SRSF7 (UniProt Q16629) | -0.2 | -0.005 | -0.057 | -0.06 | 0.051 | 0.032 | 0.049 | 0.006 | 0.038 | 0.067
SSBP3 (UniProt Q9BWW4) | 0.028 | 0.074 | 0 | 0.072 | 0.008 | 0.032 | 0.02 | 0.018 | -0.016 | -0.054
SH3GL1 (UniProt Q99961) | 0.017 | -0.109 | 0.01 | 0.03 | -0.003 | -0.02 | -0.042 | -0.011 | 0.009 | 0.002
TAF6L (UniProt Q9Y6J9) | 0.018 | -0.109 | -0.035 | 0.001 | -0.116 | 0.096 | -0.051 | 0.006 | 0.006 | -0.046
SLC7A5 (UniProt Q01650) | -0.142 | 0.012 | -0.047 | -0.044 | 0.046 | -0.001 | -0.084 | -0.002 | 0.021 | 0.006
SMAD2 (UniProt Q15796) | -0.058 | 0.009 | 0.167 | 0.01 | 0.038 | -0.01 | 0.03 | -0.069 | 0.006 | 0.016
TANGO6 (UniProt Q9C0B7) | -0.094 | -0.031 | -0.005 | -0.047 | 0 | -0.024 | -0.009 | -0.022 | 0.027 | 0.117
SP1 (UniProt P08047) | -0.017 | -0.013 | 0.053 | 0.03 | 0.104 | 0.073 | -0.087 | 0.005 | -0.06 | 0.003
SPAG5 (UniProt Q96R06) | -0.019 | -0.119 | 0.031 | 0.008 | 0.003 | 0.071 | -0.081 | -0.01 | -0.017 | 0.019
TAF9 (UniProt Q16594) | 0.032 | -0.026 | 0.014 | -0.03 | -0.004 | 0.099 | -0.041 | 0.004 | 0.038 | 0.084
SNAP23 (UniProt O00161) | 0.035 | 0.015 | -0.027 | -0.002 | -0.01 | 0 | -0.033 | -0.015 | 0.005 | 0.02
SLC11A2 isoform 3 (UniProt P49281) | -0.032 | -0.047 | 0.031 | -0.001 | -0.008 | 0.063 | -0.027 | 0.128 | 0.021 | 0.295 (active)
SRM (UniProt P19623) | 0.008 | -0.014 | -0.014 | -0.03 | -0.03 | -0.011 | 0.083 | -0.03 | 0.016 | 0.011
STK38 (UniProt Q15208) | 0.014 | -0.056 | 0.912 (active) | 0.502 (active) | -0.037 | -0.033 | 0.056 | 0.003 | 0.266 | 0.005
SOAT1 (UniProt P35610) | -0.033 | 0.086 | 0.036 | -0.022 | -0.002 | 0.065 | 0.123 | -0.014 | -0.076 | 0.047
SFN (UniProt P31947) | 0.05 | 0.054 | -0.009 | 0.052 | -0.017 | -0.024 | 0.065 | 0.076 | 0.008 | -0.008
STARD3 isoform 3 (UniProt Q14849) | -0.037 | 0.079 | 0.004 | -0.019 | 0.068 | -0.029 | 0.055 | -0.007 | -0.059 | 0.081
SH3GL3 isoform 3 (UniProt Q99963) | -0.263 | -0.14 | 0.024 | -0.063 | 0.15 | 0.072 | -0.041 | -0.076 | 0.09 | 0.041
TARBP2 (UniProt Q15633) | 0.016 | -0.147 | 0.038 | 0.017 | -0.026 | 0.037 | 0.072 | -0.039 | 0.008 | -0.01
SNW1 (UniProt Q13573) | 0.023 | 0.051 | 0.02 | 0.006 | 0.073 | 0.02 | -0.119 | 0.014 | -0.003 | -0.03
SNRNP40 (UniProt Q96DI7) | -0.026 | 0.021 | -0.019 | -0.009 | -0.021 | -0.025 | -0.01 | 0.016 | -0.004 | -0.01
SMIM12 (UniProt Q96EX1) | 0.22 | 0.007 | 0.065 | 0.025 | 0.07 | -0.067 | -0.018 | 0.018 | -0.044 | -0.033
SHC1 isoform 6 (UniProt P29353) | 0.186 | 0.035 | 0.001 | -0.031 | 0.086 | 0.15 | -0.078 | -0.008 | -0.014 | -0.035
SPC25 (UniProt Q9HBM1) | -0.015 | 0.009 | 0.024 | -0.017 | -0.014 | 0.034 | 0.014 | -0.008 | -0.043 | -0.011
SLC29A2 (UniProt Q14542) | -0.134 | -0.018 | 0.187 | -0.011 | -0.042 | 0.025 | 0.007 | -0.031 | 0.008 | 0.046
SMARCAD1 isoform 2 (UniProt Q9H4L7) | -0.007 | -0.13 | 0.037 | 0.03 | 0.003 | 0.029 | 0.052 | -0.018 | 0.004 | 0.028
SLC26A6 (UniProt Q9BXS9) | -0.095 | -0.05 | -0.004 | 0.055 | 0.086 | -0.016 | -0.111 | 0.06 | -0.056 | -0.022
SMARCA4 (UniProt P51532) | 0.004 | -0.078 | -0.007 | 0.002 | -0.003 | 0.021 | 0.056 | 0.019 | -0.002 | -0.001
